Reference: PubChem BioAssay (NCATS)
Values joined by “and” are separate entries in the source; they are usually repeats but may differ in a detail not shown here. Identical values can stand only once. Records with an inconclusive call do not appear. Active and inactive are the calls of the source. The call rests on the fitted dose curve; in most records, active means well fitted curve in the direction sought with a large enough effect; inconclusive means small, poorly fitted or top-dose-only effect, or another doubt; inactive means no such curve, though single readings can be large; an effect the other way counts as inactive or inconclusive.

Experiments:
[1] = biological target: Rap guanine nucleotide exchange factor 3 (Homo sapiens) (UniProt O95398); test: Confirmatory qHTS for antagonist of cAMP-regulated guanine nucleotide exchange factor 3 (EPAC1) (AID 1645880); further: nearly all actives have a fitted effect of over 55% in size; further: potency means the concentration at half of the fitted maximal effect
Chain of Rap guanine nucleotide exchange factor 3 (Homo sapiens) (O95398 whole entry, looked up): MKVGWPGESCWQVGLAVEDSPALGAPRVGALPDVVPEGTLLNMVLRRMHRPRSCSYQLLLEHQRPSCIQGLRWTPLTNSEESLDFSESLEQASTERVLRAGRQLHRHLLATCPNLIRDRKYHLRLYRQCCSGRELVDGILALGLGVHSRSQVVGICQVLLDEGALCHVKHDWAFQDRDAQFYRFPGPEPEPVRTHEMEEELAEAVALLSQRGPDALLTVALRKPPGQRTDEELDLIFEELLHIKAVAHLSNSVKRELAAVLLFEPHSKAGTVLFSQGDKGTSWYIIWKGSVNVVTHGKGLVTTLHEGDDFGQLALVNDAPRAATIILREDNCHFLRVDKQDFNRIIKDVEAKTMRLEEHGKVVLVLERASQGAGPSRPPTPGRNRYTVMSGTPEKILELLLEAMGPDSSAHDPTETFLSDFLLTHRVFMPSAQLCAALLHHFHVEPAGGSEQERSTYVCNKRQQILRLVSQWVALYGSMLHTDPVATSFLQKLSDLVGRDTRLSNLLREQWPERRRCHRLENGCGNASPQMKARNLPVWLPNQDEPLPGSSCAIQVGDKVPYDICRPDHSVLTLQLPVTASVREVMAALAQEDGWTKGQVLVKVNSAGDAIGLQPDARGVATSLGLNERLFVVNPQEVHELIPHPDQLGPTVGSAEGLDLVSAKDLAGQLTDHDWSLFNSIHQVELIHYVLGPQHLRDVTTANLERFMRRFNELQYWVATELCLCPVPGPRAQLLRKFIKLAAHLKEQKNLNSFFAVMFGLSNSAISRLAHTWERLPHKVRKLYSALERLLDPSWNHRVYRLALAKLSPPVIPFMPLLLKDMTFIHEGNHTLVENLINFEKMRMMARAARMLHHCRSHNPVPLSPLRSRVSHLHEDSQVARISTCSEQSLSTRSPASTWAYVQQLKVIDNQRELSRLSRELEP
How it was run: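 Nucleotide exchange uses 100 nM EPAC1, 250 nM RAP1B-BODIPY-GDP and 50 uM GDP, with compounds in a concentration-titration series. After 5 min at room temperature, fluorescence (480 nm ex/540 nm em) is read every 5 min for 30 min. Data are normalized to control ATA and DMSO.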

[2] = biological target: Rap guanine nucleotide exchange factor 3 (Homo sapiens) (UniProt O95398); test: Confirmatory qHTS for agonist of cAMP-regulated guanine nucleotide exchange factor 3 (EPAC1) (AID 1645881);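 further: EPAC1 catalysed release of BODIPY-GDP from Rap1B seen as fluorescence loss; 100% = effect of cAMP agonist control; nearly all actives have a fitted effect of over 75% in size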
[3] = biological target: Rap guanine nucleotide exchange factor 4 (Homo sapiens) (UniProt Q8WZA2); test: Confirmatory qHTS for agonist of cAMP-regulated guanine nucleotide exchange factor 4 (EPAC2) (AID 1645884);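 further: nucleotide exchange releases bodipy-GDP from Rap1 and this lowers its fluorescence; on the % scale 0 is the no-effect control and ±100 the full control effect; nearly all actives have a fitted effect of over 65% in size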
Chain of Rap guanine nucleotide exchange factor 4 (Homo sapiens) (Q8WZA2 whole entry, looked up): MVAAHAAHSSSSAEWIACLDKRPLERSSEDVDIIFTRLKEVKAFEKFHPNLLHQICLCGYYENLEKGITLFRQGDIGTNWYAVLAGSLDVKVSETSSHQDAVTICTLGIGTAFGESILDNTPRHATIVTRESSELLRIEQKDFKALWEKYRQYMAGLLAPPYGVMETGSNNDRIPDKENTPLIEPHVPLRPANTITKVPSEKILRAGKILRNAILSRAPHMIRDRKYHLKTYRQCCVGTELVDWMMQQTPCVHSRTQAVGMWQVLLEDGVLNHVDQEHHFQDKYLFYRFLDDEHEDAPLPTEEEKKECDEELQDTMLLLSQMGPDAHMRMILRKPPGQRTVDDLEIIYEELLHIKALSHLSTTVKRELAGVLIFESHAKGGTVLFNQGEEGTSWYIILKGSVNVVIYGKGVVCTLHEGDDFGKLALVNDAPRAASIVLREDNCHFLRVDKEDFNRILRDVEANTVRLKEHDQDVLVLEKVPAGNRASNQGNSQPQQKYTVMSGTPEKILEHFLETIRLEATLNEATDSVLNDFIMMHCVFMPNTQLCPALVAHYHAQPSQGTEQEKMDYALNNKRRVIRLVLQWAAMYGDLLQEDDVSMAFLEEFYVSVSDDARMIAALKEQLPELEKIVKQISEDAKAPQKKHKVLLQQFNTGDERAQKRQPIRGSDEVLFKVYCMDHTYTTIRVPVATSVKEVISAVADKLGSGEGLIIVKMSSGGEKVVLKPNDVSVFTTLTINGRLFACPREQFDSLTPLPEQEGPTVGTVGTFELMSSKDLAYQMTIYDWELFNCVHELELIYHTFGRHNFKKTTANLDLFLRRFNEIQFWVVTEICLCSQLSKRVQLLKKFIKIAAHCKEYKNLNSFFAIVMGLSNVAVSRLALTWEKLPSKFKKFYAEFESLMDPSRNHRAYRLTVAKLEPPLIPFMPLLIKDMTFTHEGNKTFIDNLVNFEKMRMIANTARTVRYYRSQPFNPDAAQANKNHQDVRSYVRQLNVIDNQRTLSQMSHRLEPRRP

[4] = biological target: Rap guanine nucleotide exchange factor 4 (Homo sapiens) (UniProt Q8WZA2); test: Confirmatory qHTS for antagonist of cAMP-regulated guanine nucleotide exchange factor 4 (EPAC2) (AID 1645885); further: nearly all actives have a fitted effect of over 25% in size; further: potency means the concentration at half of the fitted maximal effect; on activity change, negative = inhibition: on the % scale 0 is the no-effect control and ±100 the full control effect
[5] = biological target: Rap guanine nucleotide exchange factor 3 (Homo sapiens) (UniProt O95398); test: Counterscreen qHTS for antagonist of cAMP-regulated guanine nucleotide exchange factor 3 (EPAC1) (AID 1645888);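 further: fluorescence loss as bound BODIPY-GDP is released from Rap1B; % of control where 0% means no effect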
How it was run: (§1)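 Measured: fluorescence of BODIPY-GDP bound to Rap1B, which falls as exchange proceeds. Conditions include 50 uM competing GDP, 5 and 30 min reads, and a later cAMP challenge for antagonist detection.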

[6] = biological target: Rap guanine nucleotide exchange factor 3 (Homo sapiens) (UniProt O95398); test: Counterscreen qHTS for agonist of cAMP-regulated guanine nucleotide exchange factor 3 (EPAC1) (AID 1645889); further: % of control where 0% means no effect; nearly all actives have a fitted effect of over 40% in size
How it was run: as §1

O=C(CSc1nc(-c2ccc(F)cc2)nc2c1Cc1ccccc1O2)Nc1cccc(C(=O)O)c1
inactive: Potency [2] | Potency [3] | Potency [4] | Potency [5]
active: Potency [1] 6.01 µM and 151 nM

Cc1cccc(Cc2cnc(N3C(=N)SC(c4ccccc4)C3=O)s2)c1 (centres undefined)
inactive: Potency [1] | Potency [2] | Potency [3] | Potency [4] | Potency [5]

Cc1ccc2cc(CN(Cc3ccco3)C(=O)c3ccco3)c3nnnn3c2c1
active: Potency [4] 75.7 µM
inactive: Potency [1] | Potency [2] | Potency [3] | Potency [5]

COc1ccc(S(=O)(=O)N2CCC[C@H]2C(=O)N2CCC[C@H]2C(=O)NCc2ccccc2)cc1C
inactive: Potency [1] | Potency [2] | activation [3] 4.41% [at 17.1 µM, percent relative to cAMP agonist control] | Potency [4] | activity change, negative = inhibition [5] -5.32% [at 30.8 µM]

COc1cccc(NC(=O)c2csc3c2CCCC3)c1
inactive: Potency [1] | Potency [2] | activation [3] 8.66% [at 17.1 µM, percent relative to cAMP agonist control] | Potency [4] | activity change, negative = inhibition [5] -28.5% [at 30.8 µM]

COCCCn1c(=N)c(C(=O)NCc2cccnc2)cc2c(=O)n3cc(C)ccc3nc21
inactive: Potency [1] | Potency [2] | Potency [3] | Potency [4] | Potency [5]

Cc1nc2sc(C(c3cccs3)N3CCN(c4ccccc4)CC3)c(O)n2n1 (centres undefined)
inactive: Potency [1] | Potency [2] | Potency [3] | Potency [4] | Potency [5]

CCOC(=O)c1c(C)[nH]c(CCC(=O)NCc2cccc(OC)c2)c1C
inactive: Potency [1] | Potency [2] | Potency [3] | Potency [4] | Potency [5]

COCCn1cnnc1SCC(=O)Nc1sc2c(c1C#N)CCC2
inactive: Potency [1] | Potency [2] | activation [3] 9.93% [at 17.1 µM, percent relative to cAMP agonist control] | Potency [4] | activity change, negative = inhibition [5] 9.73% [at 30.8 µM]

COc1ccc(-c2nn(-c3ccccc3)cc2/C=N/n2cnnc2)cc1OC
inactive: Potency [1] | Potency [2] | Potency [3] | Potency [4] | Potency [5]

COC(=O)c1cc2oc(C)cc2n1Cc1cccc(Cl)c1
inactive: Potency [1] | Potency [2] | Potency [3] | Potency [4] | Potency [5]

Cc1ccnc(NS(=O)(=O)c2ccc(NC(=O)Cc3c(F)cccc3Cl)cc2)n1
inactive: Potency [1] | Potency [2] | Potency [3] | Potency [4] | Potency [5]

CNc1ccc(/C=C(\C#N)C(=O)Nc2ccccn2)cc1[N+](=O)[O-]
inactive: Potency [1] | Potency [2] | activation [3] 0.449% [at 17.1 µM, percent relative to cAMP agonist control] | Potency [4] | activity change, negative = inhibition [5] -23.3% [at 30.8 µM]

Cc1ccc(NC(=O)c2ccc(S(=O)(=O)N3CCCCCC3)cc2)nc1
inactive: Potency [1] | Potency [2] | activation [3] 5.15% [at 17.1 µM, percent relative to cAMP agonist control] | Potency [4] | activity change, negative = inhibition [5] -5.55% [at 30.8 µM]

CC(=O)Nc1ccc(S(=O)(=O)NCCC(=O)Nc2cc(C)ccn2)cc1
inactive: Potency [1] | Potency [2] | Potency [3] | Potency [4] | Potency [5]

N#C/C(=C\c1ccc(O)c(O)c1)C(=O)Nc1cccc2ncccc12
inactive: Potency [2] | Potency [3] | Potency [4] | Potency [5]
active: Potency [1] 7.57 µM

O=C1S/C(=C\c2ccc(N3CCOCC3)o2)C(=O)N1c1ccccc1
inactive: Potency [1] | Potency [2] | Potency [3] | Potency [4] | Potency [5]

CCOC(=O)C(C)n1cnc2c(nnn2-c2cccc(Cl)c2)c1=O (centres undefined)
inactive: Potency [1] | Potency [2] | activation [3] 0% [at 17.1 µM, percent relative to cAMP agonist control] | Potency [4] | activity change, negative = inhibition [5] -28.5% [at 30.8 µM]

CC(=C\c1ccccc1)/C=C1/SC(=S)N(CCCC(=O)O)C1=O
inactive: Potency [2] | Potency [3] | Potency [4] | Potency [5]
active: Potency [1] 84.9 µM

COC(=O)[C@@H]1C[C@@H](c2ccccc2)[C@H](C)C1(C)C
inactive: Potency [1] | Potency [2] | Potency [3] | Potency [4] | Potency [5]

N#Cc1cc2c(=O)n3ccccc3nc2n(-c2nnc(SCc3ccccc3Cl)s2)c1=O
inactive: Potency [1] | Potency [2] | Potency [3] | Potency [4] | Potency [5]

O=S(c1ccc2ccccc2c1)c1cnns1 (centres undefined)
inactive: Potency [1] | Potency [2] | Potency [3] | Potency [4] | Potency [5]

COc1ccc(S(=O)(=O)Nc2cccc(F)c2)cc1C
inactive: Potency [1] | Potency [2] | activation [3] 1.76% [at 17.1 µM, percent relative to cAMP agonist control] | Potency [4] | activity change, negative = inhibition [5] -14.5% [at 30.8 µM]

CN1\C(=C/C=C/C=C/C=[N+](C)C)C(C)(C)c2ccccc21
active: Potency [1] 39.8 µM
inactive: Potency [2] | activation [3] 2.26% [at 17.1 µM, percent relative to cAMP agonist control] | Potency [4] | activity change, negative = inhibition [5] 43.3% [at 30.8 µM]

COc1ccc(NC(=O)c2c[nH]n3c(=O)cc(C4CCN(C(=O)OC(C)(C)C)CC4)nc23)cc1Cl
inactive: Potency [2] | Potency [3] | Potency [4] | Potency [5]
active: Potency [1] 67.5 µM

O=C1NN(c2cccc(Br)c2)C(=O)/C1=C/c1ccc(-c2cc([N+](=O)[O-])ccc2O)o1
inactive: Potency [2] | Potency [3] | Potency [4] | Potency [5]
active: Potency [1] 16.9 µM

O=C(CCN1C(=O)S/C(=C\c2ccccc2)C1=O)Nc1ccc(S(=O)(=O)Nc2nccs2)cc1
active: Potency [1] 39.8 µM
inactive: Potency [2] | activation [3] 1.67% [at 17.1 µM, percent relative to cAMP agonist control] | Potency [4] | activity change, negative = inhibition [5] -0.356% [at 30.8 µM]

O=C(Nc1ccccc1C(F)(F)F)N1CCC(CN2CCc3ccccc3C2)CC1
inactive: Potency [1] | Potency [2] | Potency [3] | Potency [4] | Potency [5]

Cc1ccc(S(=O)(=O)Nc2cc(=O)[nH]c(SCC(=O)Nc3cccc(C)c3)n2)cc1
inactive: Potency [1] | Potency [2] | activation [3] 4.73% [at 17.1 µM, percent relative to cAMP agonist control] | Potency [4] | activity change, negative = inhibition [5] -4.46% [at 30.8 µM]

CCCOc1cccc(C2C(C(=O)c3cccs3)=C(O)C(=O)N2Cc2cccnc2)c1 (centres undefined)
inactive: Potency [1] | Potency [2] | activation [3] 2.94% [at 17.1 µM, percent relative to cAMP agonist control] | Potency [4] | activity change, negative = inhibition [5] -13.9% [at 30.8 µM]

COC(=O)c1cc(NC(=O)CC2C(=O)OCCN2Cc2ccccc2)cc(C(=O)OC)c1 (centres undefined)
inactive: Potency [1] | Potency [2] | Potency [3] | Potency [4] | Potency [5]

COC(=O)c1scc(C#N)c1N/N=C(\C#N)S(=O)(=O)c1ccc(Cl)cc1
active: Potency [1] 47.8 µM
inactive: Potency [2] | Potency [3] | Potency [4] | Potency [5] | Potency [6]

CN(CCC#N)C(=O)COC(=O)c1c2c(nc3ccccc13)/C(=C/c1ccco1)CC2
active: Potency [1] 3.55 µM
inactive: Potency [2] | activation [3] -0.614% [at 17.1 µM, percent relative to cAMP agonist control] | Potency [4] | activity change, negative = inhibition [5] -6.16% [at 30.8 µM]

Cc1ccc(-c2nc3ccc(Br)cn3c2Cc2ccccc2C(F)(F)F)cc1
active: Potency [1] 84.9 µM | Potency [4] 47.8 µM
inactive: Potency [2] | Potency [3] | Potency [5] | Potency [6]

Cc1ccc(S(=O)(=O)NC(=O)Cn2nnc(-c3ccccc3)c2COc2ccc3ccccc3c2)cc1
active: Potency [1] 19 µM
inactive: Potency [2] | Potency [3] | Potency [4] | Potency [5]

CC(=O)Nc1ccc(C=NNc2ccc(S(=O)(=O)Nc3ccccc3C(=O)O)cc2[N+](=O)[O-])cc1
active: Potency [1] 28.2 µM
inactive: Potency [2] | activation [3] 0.331% [at 17.1 µM, percent relative to cAMP agonist control] | Potency [4] | activity change, negative = inhibition [5] 0.935% [at 30.8 µM] | activation [6] 13.4% [at 30.8 µM]

CCC(=Cc1ccccc1OC)c1ccncc1
inactive: Potency [1] | Potency [2] | Potency [3] | Potency [4] | Potency [5]

CCOc1cc(C2C3=C(CC(C)(C)CC3=O)N(CCOC)C3=C2C(=O)CC(C)(C)C3)ccc1O
inactive: Potency [1] | Potency [2] | Potency [3] | Potency [4] | Potency [5] | Potency [6]

COc1ccc(C=NNc2ccc(S(=O)(=O)Nc3ccccc3C(=O)O)cc2[N+](=O)[O-])c(OC)c1
inactive: Potency [2] | Potency [3] | Potency [4] | Potency [5]
active: Potency [1] 15.1 µM

CN1CCN(C(CNC(=O)c2ccc(Br)o2)c2ccc(F)cc2)CC1 (centres undefined)
active: Potency [4] 1.69 µM
inactive: Potency [1] | Potency [2] | activation [3] 4.5% [at 17.1 µM, percent relative to cAMP agonist control] | activity change, negative = inhibition [5] -2.27% [at 30.8 µM]

O=C(Cn1nnc2sc(-c3ccccc3)cc2c1=O)Nc1cccc(C(F)(F)F)c1
inactive: Potency [1] | Potency [2] | Potency [3] | Potency [4] | Potency [5] | Potency [6]

O=C(CN1CCOCC1)Nc1ccccc1Sc1ccc(Cl)cc1
inactive: Potency [1] | Potency [2] | Potency [3] | Potency [4] | Potency [5]

Oc1ccc(NCc2ccccc2OCc2ccccc2)cc1
inactive: Potency [1] | Potency [2] | Potency [3] | Potency [4] | Potency [5] | activation [6] 20.2% [at 30.8 µM]

COc1ccc(C(CC(=O)N2CCOCC2)c2c(OC)cc(OC)c3c(-c4ccccc4)cc(=O)oc23)cc1 (centres undefined)
inactive: Potency [2] | Potency [3] | Potency [4] | Potency [5] | Potency [6]
active: Potency [1] 37.9 µM

COc1ccc(CCNC(=O)CCCCCn2c(SCC(N)=O)nc3cc4c(cc3c2=O)OCO4)cc1OC
inactive: Potency [1] | Potency [2] | Potency [3] | Potency [4] | Potency [5] | Potency [6]

O=C(N/N=C/c1ccc(F)cc1)c1cc(-c2ccco2)nc2ccccc12
active: Potency [1] 16.9 µM
inactive: Potency [2] | Potency [3] | Potency [4] | Potency [5]

O=C(/C=C/c1ccc([N+](=O)[O-])cc1)Nc1cccc(C(=O)Nc2ccccc2C(=O)O)c1
inactive: Potency [2] | activation [3] -2.89% [at 17.1 µM, percent relative to cAMP agonist control] | Potency [4] | activity change, negative = inhibition [5] 0.771% [at 30.8 µM] | activation [6] 4.73% [at 30.8 µM]
active: Potency [1] 22.4 µM
